# In PubChem BioAssay (NCATS):
# Records with an inconclusive call do not appear. The source made the active and inactive calls. Calls follow the shape of the dose curve; as a rule, active = well fitted curve in the direction sought with a large enough effect; inconclusive = small, poorly fitted or top-dose-only effect, or another doubt; inactive = no such curve, though single readings can be large; an effect the other way counts as inactive or inconclusive.
# Assays:
# [1] = P-glycoprotein substrates identified in KB-3-1 adenocarcinoma cell line, qHTS therapeutic library screen (AID 1346986); also: nearly all actives have a fitted effect of over 60% in size;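 also: potency is read from the fitted curve at half-maximal effect; potency is for cytotoxicity meaning loss of cell viability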
# Outline: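 72 h cell-killing screen, 500 cells/well, CellTiter-Glo luminescence. Paired lines KB-3-1/KB-8-5-11; P-gp dependence checked by tariquidar co-treatment and HEK-293 MDR-19 versus empty-vector cells.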
# [2] = P-glycoprotein substrates identified in KB-8-5-11 adenocarcinoma cell line, qHTS therapeutic library screen (AID 1346987); also: nearly all actives have a fitted effect of over 65% in size; also: potency is read from the fitted curve at half-maximal effect
# Outline: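 Luminescence from CellTiter-Glo, read 5 min after addition, quantified survival of KB-8-5-11 (P-gp-overexpressing) cells exposed to compounds for 72 h. AC50 was derived from concentration-response curves.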
# [3] = Primary qHTS for inhibitors of nuclear receptor binding SET domain protein 2 (NSD2) in an isogenic RCH-ACV NSD2 p.E1099K mutant (9B) (AID 1645876); also: nearly all actives have a fitted effect of over 70% in size; also: potency is read from the fitted curve at half-maximal effect
# [4] = Primary qHTS for inhibitors of nuclear receptor binding SET domain protein 2 (NSD2) in an RCH-ACV wild type WT cells (2C) (AID 1645877); also: nearly all actives have a fitted effect of over 70% in size; also: potency is read from the fitted curve at half-maximal effect
# [5] = target: Catechol O-methyltransferase (Homo sapiens) (UniProt P21964); experiment: Confirmatory Screen for Target Class Profiling of Small Molecule Inhibitors of Methyltransferases (AID 1745852); conditions: MTase-Glo luminescence, SAH detection, recombinant enzyme; measured here: COMT max response; stronger effect = lower value; as to activity change, negative = inhibition: % is scaled to controls: 0 for no effect and ±100 for the full control effect
# Chain of Catechol O-methyltransferase (Homo sapiens) (P21964 whole entry, looked up): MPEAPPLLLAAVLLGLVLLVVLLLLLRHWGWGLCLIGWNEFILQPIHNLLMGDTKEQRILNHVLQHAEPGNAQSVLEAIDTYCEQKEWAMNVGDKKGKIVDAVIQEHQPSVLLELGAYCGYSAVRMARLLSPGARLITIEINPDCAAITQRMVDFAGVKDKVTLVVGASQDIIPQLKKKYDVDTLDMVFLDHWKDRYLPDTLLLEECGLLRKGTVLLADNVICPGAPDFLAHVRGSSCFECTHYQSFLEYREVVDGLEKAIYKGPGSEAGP
# [6] = target: Guanidinoacetate N-methyltransferase (Homo sapiens) (UniProt Q14353); experiment: as above; conditions: activity change, negative = inhibition: at 57.3 µM (top of the series) unless noted
# [7] = target: Nicotinamide N-methyltransferase (Homo sapiens) (UniProt P40261); experiment: as above; conditions: MTase-Glo luminescence, SAH detection, recombinant enzyme; measured here: NNMT max response; stronger effect = lower value
# Chain of Nicotinamide N-methyltransferase (Homo sapiens) (P40261 whole entry, looked up): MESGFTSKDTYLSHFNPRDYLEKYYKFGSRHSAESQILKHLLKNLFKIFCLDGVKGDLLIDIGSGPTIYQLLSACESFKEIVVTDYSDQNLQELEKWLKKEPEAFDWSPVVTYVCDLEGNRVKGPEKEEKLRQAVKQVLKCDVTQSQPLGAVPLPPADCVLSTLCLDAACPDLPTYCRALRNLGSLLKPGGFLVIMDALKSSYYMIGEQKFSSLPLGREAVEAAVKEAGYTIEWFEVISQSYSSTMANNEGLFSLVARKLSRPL
# [8] = target: Phenylethanolamine N-methyltransferase (Homo sapiens) (UniProt P11086); experiment: as above; conditions: MTase-Glo luminescence, SAH detection, recombinant enzyme; measured here: PNMT max response; stronger effect = lower value
# Chain of Phenylethanolamine N-methyltransferase (Homo sapiens) (P11086 whole entry, looked up): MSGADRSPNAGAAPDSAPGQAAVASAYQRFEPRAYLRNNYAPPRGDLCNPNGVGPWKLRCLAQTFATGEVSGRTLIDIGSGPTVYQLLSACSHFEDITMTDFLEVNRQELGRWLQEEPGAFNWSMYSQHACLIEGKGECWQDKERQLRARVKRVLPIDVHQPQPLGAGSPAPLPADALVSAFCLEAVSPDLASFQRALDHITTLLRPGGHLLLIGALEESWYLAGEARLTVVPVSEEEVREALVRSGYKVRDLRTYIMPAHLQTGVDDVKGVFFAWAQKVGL
# [9] = target: Glutathione peroxidase 1 (Homo sapiens) (UniProt P07203); experiment: Primary qHTS Assay for Inhibitors of Recombinant Selenoprotein Glutathione Peroxidase 1 (GPX1) (AID 1845191); also: nearly all actives have a fitted effect of over 65% in size
# Chain of Glutathione peroxidase 1 (Homo sapiens) (P07203 whole entry, looked up): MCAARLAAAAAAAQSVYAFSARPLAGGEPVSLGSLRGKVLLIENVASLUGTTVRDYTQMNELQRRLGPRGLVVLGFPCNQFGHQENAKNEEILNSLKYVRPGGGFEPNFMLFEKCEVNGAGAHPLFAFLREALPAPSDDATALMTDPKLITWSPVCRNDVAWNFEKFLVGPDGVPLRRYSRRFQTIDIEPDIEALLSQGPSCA
# Outline: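 GPX1 10 nM, GR 100 nM, GSH 1 mM, NADPH 0.5 mM, CHP 0.5 mM (final). 30-min cpd preincubation, RT. Ex340/Em450 read t=0, t=15 min.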
# [10] = NCATS anti-infectives library activity on HEK293 viability as a counter-qHTS vs the C. elegans viability qHTS (AID 1745854);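 also: HEK293 cells exposed to compounds for 24 hr before the viability read; % is scaled to controls: 0 for no effect and ±100 for the full control effect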
# Outline: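 Counter-screen for cytotoxicity: HEK293, 24 hr, 37C, compounds up to 41.7 uM final (a dilution series, 1:5). Readout CellTiter-Glo luminescence, 10 min RT. Digitonin control, 83.3 uM final.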
# [11] = tested on: Zika virus NS2B-NS3 protease; experiment: Primary screen GU AMC qHTS for Zika virus inhibitors (AID 1347154);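 also: 0% = no-inhibitor control and -100% = no-enzyme control; nearly all actives have a fitted effect of over 70% in size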
# Outline: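 Unlinked Zika NS2B hydrophilic domain/NS3 protease domain noncovalent complex (25 nM final) in 10 mM Tris-HCl pH 8.0, 0.01% Tween 20, with AMC peptide substrate. Fluorescence (ex 340, em 450 nm) change over 15 min, room temperature; percent inhibition fitted to 4-parameter Hill equation.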
# [12] = Primary qHTS for small molecule stabilizers of the endoplasmic reticulum resident proteome: Secreted ER Calcium Modulated Protein (SERCaMP) assay (AID 1508630); also: % is scaled to controls: 0 for no effect and ±100 for the full control effect
# Outline: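 The SH-SY5Y reporter protocol was run at 3 concentrations up to 38.3 uM (primary) or 11 concentrations (follow-up): 16 h compound, 100 nM thapsigargin for 4 h, then extracellular luciferase luminescence.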
compound,measurement,setting,value
CC(C)n1nc(-c2ccc(NC(=O)Nc3cccc(C(F)(F)F)c3)cc2)c2c(N)ncnc21,Potency,[1],1.03 µM (active)
same,Potency,[2],4.11 µM (active)
same,Potency,[3],0.366 µM (active)
same,Potency,[4],0.259 µM (active)
same,activity,[5],-1.63%
same,"activity change, negative = inhibition",[6],0%
same,activity,[7],-74.3%
same,activity,[8],-1.08%
same,Potency,[9],inactive
Cc1cc(Nc2nn(-c3ccccc3)c(=O)c3ccccc23)n[nH]1,Potency,[1],6.51 µM (active)
same,Potency,[2],11.6 µM (active)
same,Potency,[3],1.16 µM (active)
same,Potency,[4],1.03 µM (active)
same,Potency,[9],inactive
CSc1nc(N)cc(Oc2ccc(-c3nc(Nc4cccc(C(F)(F)F)c4)n[nH]3)cc2)n1,Potency,[1],4.61 µM (active)
same,Potency,[2],5.8 µM (active)
same,Potency,[3],1.64 µM (active)
same,Potency,[4],1.3 µM (active)
same,Potency,[9],inactive
C/C(=C1/C(=O)Nc2ccc(NC(N)=O)cc21)c1ccc[nH]1,Potency,[1],4.61 µM (active)
same,Potency,[2],4.61 µM (active)
same,Potency,[3],1.64 µM (active)
same,Potency,[4],1.84 µM (active)
same,Potency,[9],inactive
CCOc1cccc2c1OC(c1ccc(F)cc1)C([N+](=O)[O-])=C2 (configuration not stated),Potency,[1],8.2 µM (active)
same,Potency,[2],11.6 µM (active)
same,Potency,[3],5.8 µM (active)
same,Potency,[4],5.8 µM (active)
same,Potency,[9],inactive
CC(C)C(=O)OC[C@H]1O[C@@H](n2ccc(N)nc2=O)[C@](C)(F)[C@@H]1OC(=O)C(C)C,Potency,[1],inactive
same,Potency,[2],inactive
same,Potency,[3],inactive
same,Potency,[4],inactive
same,outcome,[10],inactive
CN[C@H]1CCN(C(=O)c2ccc(Nc3ncc(F)c(-c4cnc(C)n4C(C)C)n3)cc2)C1,Potency,[1],0.058 µM (active)
same,Potency,[2],6.51 µM (active)
same,Potency,[3],0.092 µM (active)
same,Potency,[4],0.116 µM (active)
same,Potency,[9],inactive
CN(C)CC(=O)N1CCC[C@@H](n2nc(-c3ccc(Oc4ccccc4)cc3)c3c(N)ncnc32)C1,Potency,[1],20.6 µM (active)
same,Potency,[2],20.6 µM (active)
same,Potency,[3],1.64 µM (active)
same,Potency,[4],1.64 µM (active)
same,Potency,[9],inactive
c1ccc(-c2[nH]ncc2-c2ccnc3ccccc23)nc1,Potency,[1],inactive
same,Potency,[11],inactive
same,Potency,[12],inactive
same,Potency,[3],inactive
same,Potency,[4],inactive
same,Potency,[9],inactive
CS(=O)(=O)c1ccc([C@@H](C[C@H]2CCC(=O)C2)C(=O)Nc2cnccn2)cc1Cl,Potency,[1],inactive
same,Potency,[2],inactive
same,Potency,[3],inactive
same,Potency,[4],inactive
same,Potency,[9],inactive
Nc1nc(N)c2nc(-c3cccc(O)c3)cnc2n1,Potency,[1],5.8 µM (active)
same,Potency,[2],7.31 µM (active)
same,Potency,[3],1.64 µM (active)
same,Potency,[4],1.46 µM (active)
same,Potency,[9],inactive
CCOC(=O)c1c2c3c(cccc3[nH]c1=O)C(=O)c1ccccc1-2,Potency,[1],inactive
same,Potency,[2],inactive
same,Potency,[3],inactive
same,Potency,[4],inactive
same,Potency,[9],inactive
COc1cc(OC)c(C(=O)/C=C/c2ccccc2)c2c1C=CC(C)(C)O2,Potency,[1],inactive
same,Potency,[3],16.4 µM (active)
same,Potency,[4],18.4 µM (active)
same,Potency,[9],inactive
CCOc1ccc(/C=C2\SC(=O)N(CCN)C2=O)cc1,Potency,[1],inactive
same,Potency,[3],inactive
same,Potency,[4],inactive
